TrxR1 substrate – qHTS Assay for Substrates of Mammalian Selenoprotein Thioredoxin Reductase 1 (TrxR1): qHTS; Thioredoxin reductase 1, cytoplasmic (Rattus norvegicus), O89049; purified TrxR1 substrate turnover, NADPH consumption readout; Potency, µM (doses to about 114 µM); 390,000 tested, 0.01% active; AID 588456, 2011; also: nearly all actives have a fitted effect of over 50% in size
Target sequence (O89049 whole entry, looked up): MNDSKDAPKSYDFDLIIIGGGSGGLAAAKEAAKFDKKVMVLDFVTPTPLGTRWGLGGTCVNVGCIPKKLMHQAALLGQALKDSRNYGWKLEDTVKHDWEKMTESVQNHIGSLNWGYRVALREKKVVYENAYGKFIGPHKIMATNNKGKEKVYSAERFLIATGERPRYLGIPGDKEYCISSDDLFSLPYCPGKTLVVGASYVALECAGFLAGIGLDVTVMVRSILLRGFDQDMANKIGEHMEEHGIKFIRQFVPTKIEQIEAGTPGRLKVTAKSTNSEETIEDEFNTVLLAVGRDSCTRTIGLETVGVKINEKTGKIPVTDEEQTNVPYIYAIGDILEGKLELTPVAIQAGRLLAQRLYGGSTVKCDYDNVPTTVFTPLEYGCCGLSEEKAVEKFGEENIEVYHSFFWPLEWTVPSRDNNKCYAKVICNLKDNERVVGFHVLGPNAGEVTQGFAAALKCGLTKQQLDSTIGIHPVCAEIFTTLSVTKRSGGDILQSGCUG
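Rat TrxR1, dispensed at 90 nM, was prereduced with 400 uM NADPH (final) for 5 min at ~22 deg C, then incubated with compound 15 min before 400 uM selenite. A first-read NADPH fluorescence drop versus no-compound background flagged substrates.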
12-LOX inh – Primary qHTS assay for inhibitors of human arachidonate 12S-lipoxygenase (ALOX12): Round 2. purified 12hLO, xylenol orange hydroperoxide absorbance. Potency, µM (titrated, usually from 108 µM), actives largely listed as inhibitors. Polyunsaturated fatty acid lipoxygenase ALOX12 (Homo sapiens), P18054. 580,000 tested, 1.1% active. AID 1671190, 2021
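Purified human 12hLO at 150 nM in 25 mM Hepes, 0.01% Triton X-100, pH 7.0, preincubated 15 min at room temperature with compound. Reaction started with 40 uM arachidonic acid, 30 min at room temperature. Hydroperoxide measured by Fe-xylenol orange, 573/405 nm absorbance ratio.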
TrxR1 inh – qHTS Assay for Inhibitors of Mammalian Selenoprotein Thioredoxin Reductase 1 (TrxR1): qHTS; Thioredoxin reductase 1, cytoplasmic (Rattus norvegicus), O89049; Potency, µM (highest dose often 114 µM), most hits filed as inhibitors; recombinant rTrxR1, NADPH fluorescence consumption, selenite substrate; 390,000 tested, 1% active; AID 588453, 2011; also: nearly all actives have a fitted effect of over 65% in size
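Rat TrxR1 (90 nM in the dispensed reagent) was pre-reduced with 400 uM NADPH for 5 min at room temperature, then incubated with compound for 15 min. After 400 uM selenite was added, NADPH fluorescence (Ex 340/Em 450 nm) was followed for 8 min.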
Apoferritin bind – qHTS Assay for Identification of Novel General Anesthetics | apoferritin/1-aminoanthracene competitive binding, fluorescence | Potency, µM (series often up to 77.5 µM), actives largely listed as inhibitors | 350,000 tested, 0.074% active; also: nearly all actives have a fitted effect of over 20% in size
Target sequence (P02791 2-175 limits assumed): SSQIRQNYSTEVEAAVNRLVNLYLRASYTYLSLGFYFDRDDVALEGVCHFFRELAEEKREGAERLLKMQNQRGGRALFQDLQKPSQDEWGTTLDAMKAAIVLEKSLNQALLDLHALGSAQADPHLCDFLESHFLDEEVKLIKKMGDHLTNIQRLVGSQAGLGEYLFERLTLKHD
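Apoferritin-based anesthetic binding model; compound displacement of fluorescent 1-AMA measured as endpoint fluorescence after 10 minutes at room temperature, scaled to free-ligand and complex controls.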
IDH1 R132H inh – qHTS for Inhibitors of mutant isocitrate dehydrogenase 1 (IDH1): qHTS; IDH1-R132H enzyme, NADPH consumption, diaphorase/resazurin fluorescence; Potency, µM (titrated, usually from 76.6 µM), usual class: inhibitors; 390,000 tested, 0.093% active; AID 602179, 2012; also: nearly all actives have a fitted effect of over 65% in size
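IDH1-R132H (0.5 ug/mL dispensed) in pH 7.5 Tris buffer was preincubated 30 min with compound, then given a substrate mix of 0.016 mM NADPH and 2 mM alpha-KG for 80 min at room temperature; remaining NADPH was read by diaphorase/resazurin fluorescence.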
GRP78 ERSR act – qHTS for Inducers of the Endoplasmic Reticulum Stress Response (ERSR) in Human Glioma: qHTS; U87-MG GRP78 promoter luciferase reporter, 16 h; Potency, µM, most hits filed as activators; 420,000 tested, 0.02% active; also: series mostly up to about 76 µM; nearly all actives have a fitted effect of over 35% in size
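Stably transfected U87-MG glioma cells carrying a GRP78-based luciferase sensor; 16 h compound incubation. Luminescence end-point read 10 min after Bright-Glo addition at room temperature.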
Hits are given with their value; - = inactive; ? = inconclusive; . = no result given; ! = a repeat was not active; [ ] = another dose, or the depositor's remark. Only some compounds are listed: those with a hit (about 1.7% of all), similar ones and a draw of the others. Calls follow the shape of the dose curve; as a rule, active = well fitted curve in the direction sought with a large enough effect; inconclusive = small, poorly fitted or top-dose-only effect, or another doubt; inactive = no such curve, though single readings can be large; an effect the other way counts as inactive or inconclusive.

SMILES | TrxR1 substrate | 12-LOX inh | TrxR1 inh | Apoferritin bind | IDH1 R132H inh | GRP78 ERSR act
Cc1ccsc1C(=O)N1CCC2(CC1)NC(=O)N(c1ccc(F)cc1)N2 | . | 2.2µM | . | . | . | .
Cc1ccc(-n2nnnc2CNC(=O)c2ccccc2)cc1C | - | - | - | - | - | -
CCCCCCCCc1ccc(C(=O)CCN(C)C)cc1 | . | 13µM | . | . | . | .
Cc1ccc(CN(C)C(=O)c2cc(COc3cccc(C(F)(F)F)c3)on2)o1 | - | 40µM | ? | ? | - | -
Cc1ccc(NC(=O)CSC2=C(C#N)C(c3ccc4c(c3)OCO4)C3=C(CCCC3=O)N2)c(C)c1 (centres undefined) | - | ? | 28.2µM | - | - | -
c1ccc(CC2=NOC3(CCN(CC4CC4)CC3)C2)cc1 | . | -[12.5 µM] | . | . | . | .
CCOC(=O)c1[nH]c(C)c(CCC(=O)N2CCN(c3ccc(Cl)cc3)CC2)c1C | - | - | - | - | - | -
O=C(c1ccc(COc2ccc(Cl)cc2)o1)N1CCN(Cc2ccc3c(c2)OCO3)CC1 | - | ? | ? | - | - | -
COc1ccc2c(C)c(CCC(=O)Nc3ccccc3F)c(=O)oc2c1 | . | - | . | . | . | .
COc1ccc(CCc2nc(-c3nnn4c3COC(c3ccc(C)cc3)C4)no2)cc1 (centres undefined) | . | - | . | . | . | .
CCN1CCc2nc(N)sc2C1 | - | - | - | - | - | -
Cc1ccc(C)c(OCc2cc(C(=O)N(C)Cc3cnccn3)no2)c1 | . | - | . | . | . | .
O=C(O)C(c1c[nH]c2cc(F)ccc12)N1CCN(Cc2ccccc2)CC1 (centres undefined) | . | - | . | . | . | .
CC1CCCCN1S(=O)(=O)c1ccc(NC(=O)c2cccc(-n3cnnn3)c2)cc1 (centres undefined) | - | - | - | ? | - | -
COc1ccccc1-c1nnc2ccc(Oc3cccc(NC(C)=O)c3)nn12 | . | - | . | . | . | .
Cc1ccc(-c2c(C#N)c(N)nc3c2CCCC3)o1 | - | - | 32µM | - | - | -
CCC(=O)OCCNc1cc(Sc2nc3ccccc3s2)c2nonc2c1[N+](=O)[O-] | - | ? | 0.28µM | ? | - | -
Cc1ccc(-c2onc3ccc(-c4cc(C(=O)O)c5cc(Br)ccc5n4)cc23)cc1 | . | 7.94µM | . | . | . | .
Cc1cccc(CSc2ncc(Cl)c(C(=O)Nc3nnc(C)s3)n2)c1 | - | - | - | 14.1µM | - | -
Cc1cc(C(=O)CCl)c(C)n1-c1c(C)n(C)n(-c2ccccc2)c1=O | - | ? | 8.9µM | - | - | ?
FC(F)(F)c1ccccc1-c1cc(NCc2cccnc2)ncn1 | . | 45µM | . | . | . | -
Cc1ccc(-c2cc(C(=O)OCC(=O)NC34CC5CC(CC(C5)C3)C4)c3ccccc3n2)o1 | . | 1.26µM | . | . | . | .
CC(CCc1ccc(O)cc1)NCCc1ccc(O)c(O)c1 (centres undefined) | - | 1.44µM! | ? | - | - | ?
N#Cc1c(-c2ccncc2)c2c([nH]c1=S)CCCC2 | - | 20µM | ? | - | - | -
CN(C)S(=O)(=O)c1cccc(NC(=S)NC23CC4CC(CC(C4)C2)C3)c1 | - | ? | - | - | - | -
SMILES | TrxR1 substrate | 12-LOX inh | TrxR1 inh | Apoferritin bind | IDH1 R132H inh | GRP78 ERSR act
Cc1cccc(NC(=S)NCC23C=CC(O2)C2C(=O)N(c4ccc(Cl)cc4)C(=O)C23)c1 (centres undefined) | - | ? | 7.94µM | - | - | -
CN(C)/C=C1\C=Cc2ccccc21 | - | . | 2.24µM | . | . | -
CC(=O)c1ccc(F)c(-c2cc(C)cc3c2OC(CNC(=O)C(C)n2nc(C)cc2C)C3)c1 (centres undefined) | . | ? | . | . | . | -
O=C1CSc2ccc(S(=O)(=O)CCC(=O)N(CCc3ccccc3)Cc3ccccc3)cc2N1 | . | - | . | . | . | .
O=C(OCc1nnc(-c2ccc(Cl)cc2)o1)c1ccc(O)cc1 | - | ? | - | - | - | -
COC(=O)N1C(=O)[C@](Cc2ccccc2)(c2ccccc2)N1C(=O)OC | - | - | 4µM | - | - | -
Oc1ccc(Nc2ccc3ccccc3c2)cc1 | - | 45µM | - | . | - | -
CCn1nccc1C(=O)N1C[C@@H](Oc2ccccc2)C[C@@H]1C(=O)N1CCOCC1 | . | - | . | . | . | .
CCOc1ccc(C(=O)CC(C(=O)O)N2CCCCC2)cc1 (centres undefined) | - | . | 14µM | . | - | -
CCCn1c2ccccc2c2nnc(SCC3CC3(Cl)Cl)nc21 (centres undefined) | . | - | . | . | . | .
CC(SC1=NS(=O)(=O)c2ccccc21)C(=O)O (centres undefined) | - | 0.708µM | - | . | . | -
Cc1ccc(C(=O)c2cc(C)sc2N)cc1 | - | ? | - | ? | - | -
CC(CO)Nc1ncnc2c1CN(C1CCCNC1)C(=O)CN2C (centres undefined) | . | -[6.33 µM] | . | . | . | .
COc1ccc2c(c1)CCc1c(C(=O)NCCCn3ccnc3)noc1-2 | - | - | 16µM | - | - | -
CCCCCCCCN1C(=O)[C@H](CC(=O)NCc2ccc(C)o2)C[C@@]2(C(=O)OC)CC(C)(C)CC=C12 | . | 39.8µM | . | . | . | .
CCCCn1c(N)c(N(CCOC)C(=O)c2cc(-c3ccc(OC)c(OC)c3)nc3ccccc23)c(=O)[nH]c1=O | - | 15.8µM | - | . | - | -
COc1ccc(CC(=O)Nc2nc(-c3ccc(F)c(F)c3)cs2)cc1 | - | - | - | - | - | -
O=C(Nc1ccccc1F)c1nc(S(=O)(=O)Cc2ccccc2F)ncc1Cl | - | - | 1.6µM | - | - | -
CC(C)CC(=O)NC(=S)Nc1cccc(NC(=O)c2ccccc2Cl)c1 | - | ? | ? | - | - | -
CC(NC(=O)Cn1c(=O)[nH]c2ccsc2c1=O)C12CC3CC(CC(C3)C1)C2 (centres undefined) | - | - | - | 14.1µM | - | -
O=C(O)c1cccc(NC(=S)NCc2ccccc2)c1 | - | ? | - | - | - | -
CCOc1ccc(C(=O)OC(C)C(=O)N2CCN(Cc3ccccc3)CC2)cc1 (centres undefined) | - | - | - | . | - | -
COc1ccc(OC)c(C(=O)N2CCc3c(cnc(C)c3CNS(=O)(=O)N(C)C)C2)c1 | . | ? | . | . | . | -
COc1ccc(C2NC(=S)NC3=C2CCc2cc(OC)ccc23)cc1 (centres undefined) | - | 28µM | - | - | - | -
O=C(NCc1ccc(F)cc1)C1CN(c2ccccc2)C(=O)N1 (centres undefined) | . | - | . | . | . | .
C[C@@H]1CN(C(=O)c2cc(C(F)(F)F)[nH]n2)C[C@@]1(O)C1CCC1 | . | - | . | . | . | .

Screens (PubChem)
